Inconclusive results are not listed. Entries that show only a call come without a potency. The source made the active and inactive calls. Calls follow the shape of the dose curve; as a rule, active = well fitted curve in the direction sought with a large enough effect; inconclusive = small, poorly fitted or top-dose-only effect, or another doubt; inactive = no such curve, though single readings can be large; an effect the other way counts as inactive or inconclusive.
Experiments:
[1] = P-glycoprotein substrates identified in KB-8-5-11 adenocarcinoma cell line, qHTS therapeutic library screen (AID 1346987); conditions: outcome: dose series up to 44.5 µM unless noted; also: nearly all actives have a fitted effect of over 65% in size; also: potency is read from the fitted curve at half-maximal effect
Procedure, shortened: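 In this qHTS, P-gp-rich KB-8-5-11 cells received library compounds across a concentration range. Viability was quantified by luminescence after 72 h at 37 degree C.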

[2] = NS1 protein of Zika virus - qHTS assay to identify small molecule inhibitors in human HEK 293 cells (AID 1347053); also: series mostly up to about 46 µM; nearly all actives have a fitted effect of over 55% in size
Procedure, shortened: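 Readout was TR-FRET using paired anti-NS1 antibodies after 24 h infection of HEK 293 cells with ZIKV MR766 (MOI = 0.5). Compound preceded virus by 1 h; reduced signal reflects lower NS1 expression.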

[3] = qHTS of pediatric cancer cell lines to identify multiple opportunities for drug repurposing: Primary screen for TC32 cells (AID 1347089); also: nearly all actives have a fitted effect of over 60% in size
Procedure, shortened: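 Luminescent CellTiter-Glo read-out of metabolically active TC32 cells after 48 h compound exposure. Primary: MIPE 11-point, 0.78 nM–46 µM; NPC 8-point, 0.59 nM–46 µM. Confirmatory: 11-point dilutions.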

[4] = qHTS of pediatric cancer cell lines to identify multiple opportunities for drug repurposing: Primary screen for SJ-GBM2 cells (AID 1347091)
Procedure, shortened: (§1)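 Eight- or eleven-point concentration series, 48 h treatment at 37 degrees C in growth media; readout CellTiter-Glo luminescence. Potency and efficacy were taken from the concentration-response curves.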

[5] = qHTS of pediatric cancer cell lines to identify multiple opportunities for drug repurposing: Primary screen for A673 cells (AID 1347092); also: nearly all actives have a fitted effect of over 45% in size; also: potency is read from the fitted curve at half-maximal effect
Procedure, shortened: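 A673 cells (500-1,000 cells/well in growth media) were pre-incubated 5 h at 37 degrees C, then exposed to compounds for 48 h. Viability was read as CellTiter-Glo luminescence; concentration-response curves came directly from the primary screen.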

[6] = qHTS of pediatric cancer cell lines to identify multiple opportunities for drug repurposing: Primary screen for BT-37 cells (AID 1347094); also: series mostly up to about 57 µM
Procedure, shortened: (§2)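 Readout: CellTiter-Glo luminescence, 48 h treatment. Controls DMSO (neutral) and bortezomib 2.3 µM final (positive). Potency and efficacy taken from primary-screen concentration-response curves.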

[7] = qHTS of pediatric cancer cell lines to identify multiple opportunities for drug repurposing: Primary screen for U-2 OS cells (AID 1347096); also: nearly all actives have a fitted effect of over 50% in size
Procedure, shortened: (§3)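 Cells (500-1,000/well) in growth media were settled 5 h at 37 degrees C, then given compounds for 48 h. Viability was read as CellTiter-Glo luminescence. Primary runs used MIPE at 11 points (0.78 nM-46 µM) and NPC at 8 points (0.59 nM-46 µM); follow-ups used 11 points.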

[8] = qHTS of pediatric cancer cell lines to identify multiple opportunities for drug repurposing: Primary screen for SK-N-SH cells (AID 1347098); also: nearly all actives have a fitted effect of over 65% in size
Procedure, shortened: (§4)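 Cells (500-1,000/well) rested 5 h, then received compounds for 48 h; metabolically active cells were measured by CellTiter-Glo luminescence. Final concentrations spanned up to 46 µM (MIPE, 11-point) or 0.59 nM-46 µM (NPC, 8-point) in primary screens, 11-point in follow-ups.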

[9] = qHTS of pediatric cancer cell lines to identify multiple opportunities for drug repurposing: Primary screen for BT-12 cells (AID 1347101); also: nearly all actives have a fitted effect of over 25% in size
Procedure, shortened: as §4

[10] = qHTS of pediatric cancer cell lines to identify multiple opportunities for drug repurposing: Primary screen for DAOY cells (AID 1347090); also: series mostly up to about 46 µM; nearly all actives have a fitted effect of over 55% in size
Procedure, shortened: as §1

[11] = qHTS of pediatric cancer cell lines to identify multiple opportunities for drug repurposing: Primary screen for SK-N-MC cells (AID 1347093); also: series mostly up to about 46 µM
Procedure, shortened: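 Metabolically active cells were quantified by ATP-dependent luminescence (CellTiter-Glo, 15 min at room temperature) following 48 h treatment. Cells had been plated at 500-1,000 per well and settled for 5 h beforehand.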

[12] = qHTS of pediatric cancer cell lines to identify multiple opportunities for drug repurposing: Primary screen for NB-EBc1 cells (AID 1347095)
Procedure, shortened: as §2

[13] = qHTS of pediatric cancer cell lines to identify multiple opportunities for drug repurposing: Primary screen for Saos-2 cells (AID 1347097); also: nearly all actives have a fitted effect of over 40% in size; also: potency is read from the fitted curve at half-maximal effect
Procedure, shortened: as §2

[14] = qHTS of pediatric cancer cell lines to identify multiple opportunities for drug repurposing: Primary screen for NB1643 cells (AID 1347099); also: nearly all actives have a fitted effect of over 50% in size
Procedure, shortened: as §2

[15] = qHTS of pediatric cancer cell lines to identify multiple opportunities for drug repurposing: Primary screen for LAN-5 cells (AID 1347100)
Procedure, shortened: as §3

## CC(=O)Oc1cccc2c1C(=O)c1c(OC(C)=O)cc(C(=O)O)cc1C2=O
[1]
  Potency: inactive
[2]
  outcome: inactive
[3]
  outcome: inactive
[4]
  outcome: inactive
[5]
  Potency: 21.1 µM (active)
[6]
  Potency: inactive
[7]
  outcome: inactive
[8]
  outcome: inactive
[9]
  outcome: inactive

## CCCCC[C@H](O)/C=C/[C@H]1[C@H](O)CC(=O)[C@@H]1C/C=C\CCCC(=O)O
[1]
  Potency: inactive

## O=C(OCc1ccccc1)c1ccc(O)cc1
[1]
  Potency: inactive
[2]
  outcome: inactive
[3]
  outcome: inactive
[10]
  outcome: inactive
[4]
  outcome: inactive
[5]
  Potency: inactive
[11]
  Potency: inactive
[6]
  Potency: inactive
[12]
  outcome: inactive
[7]
  outcome: inactive
[13]
  Potency: inactive
[14]
  outcome: inactive
[15]
  outcome: inactive
[9]
  outcome: inactive

## CN(C)C(=O)CCSC(SCCC(=O)O)c1cccc(/C=C/c2ccc3ccc(Cl)cc3n2)c1 (stereo not given)
[1]
  Potency: inactive

## NCC[C@H](O)C(=O)N[C@@H]1C[C@H](N)[C@@H](O[C@H]2O[C@H](CN)[C@@H](O)[C@H](O)[C@H]2O)[C@H](O)[C@H]1O[C@H]1O[C@H](CO)[C@@H](O)[C@H](N)[C@H]1O
[1]
  Potency: inactive

## CO/N=C(\C(=O)N[C@@H]1C(=O)N2C(C(=O)[O-])=C(C[n+]3cccc4c3CCC4)CS[C@H]12)c1csc(N)n1
[1]
  Potency: inactive

## COc1ccc2nc(NC(=O)Nc3ccccc3)sc2c1
[2]
  outcome: inactive
[3]
  outcome: inactive
[10]
  outcome: inactive
[4]
  outcome: inactive
[5]
  Potency: inactive
[11]
  Potency: inactive
[6]
  Potency: inactive
[12]
  outcome: inactive
[7]
  outcome: inactive
[8]
  outcome: inactive
[14]
  outcome: inactive
[15]
  outcome: inactive
[9]
  outcome: inactive

## CC/C=C\C/C=C\C/C=C\CCCCCCCC(=O)O
[1]
  Potency: inactive

## NCCO/C=C/[C@H](N)C(=O)O
[1]
  Potency: inactive

## COc1c(O[C@@H]2O[C@H](CO)[C@@H](O)[C@H](O)[C@H]2O)cc2c(c1OC)-c1ccc(SC)c(=O)cc1[C@@H](NC(C)=O)CC2
[1]
  Potency: inactive

## CCC(C)[C@@H](N)C(=O)O (stereo not given in full)
[1]
  Potency: inactive

## CN(C)CCCSc1ccccc1NC(=O)/C=C/c1ccccc1
[2]
  outcome: inactive
[3]
  outcome: inactive
[10]
  outcome: inactive
[11]
  Potency: inactive
[6]
  Potency: inactive
[12]
  outcome: inactive
[7]
  outcome: inactive
[13]
  Potency: 21.1 µM (active)
[8]
  outcome: inactive

## Nc1ccc(N=Nc2ccccc2)c(N)n1
[1]
  Potency: inactive
[2]
  outcome: inactive
[3]
  outcome: inactive
[10]
  outcome: inactive
[4]
  outcome: inactive
[5]
  Potency: inactive
[11]
  Potency: inactive
[6]
  Potency: inactive
[12]
  outcome: inactive
[7]
  outcome: inactive
[13]
  Potency: inactive
[14]
  outcome: inactive
[15]
  outcome: inactive
[9]
  outcome: inactive

## CC1=CC(=C(c2ccc(N)cc2)c2ccc(N)cc2)C=CC1=N
[1]
  Potency: 14.6 µM (active)

## CN1C(=O)OC(C)(C)C1=O
[1]
  Potency: inactive

## CCCOC(=O)c1ccccc1O
[1]
  Potency: inactive

## O=P(O)(O)CP(=O)(O)O
[1]
  Potency: inactive

## CN[C@@H]1[C@@H](O[C@H]2O[C@H](CO)[C@@H](N)[C@H](O)[C@H]2O)O[C@H]2C[C@@H](N)[C@@H](O[C@H]3[C@H](O)[C@@H](O)[C@H](N)C[C@@H]3N)O[C@@H]2[C@@H]1O
[1]
  Potency: inactive

## COc1ccc(C(=O)c2ccc(C)cc2)c(O)c1
[1]
  Potency: inactive

## CO/N=C(\C(=O)N[C@@H]1C(=O)N2C(C(=O)O)=C(CSc3nc(C)c(CC(=O)O)s3)CS[C@H]12)c1csc(N)n1
[1]
  Potency: inactive

## O=C(O)COc1ccc(CCNS(=O)(=O)c2ccccc2)s1
[1]
  Potency: inactive
